A selection: hits, their analogues and other compounds. The true share with any hit is near 19%.
KB-V1 cytotox: KB-V1 MDR subline cytotoxicity; KB-V1 MDR cells viability, CellTiter-Glo, 72 h; Potency, µM (highest dose often 46.1 µM), actives largely listed as cytotoxic; 400,000 tested, 3.4% active; note: nearly all actives have a fitted effect of over 60% in size
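KB-V1 MDR subline cells in DMEM (phenol-red free, 10% FBS) exposed to compounds in qHTS concentration series for 72 h at 37 degrees C. Viability read by CellTiter-Glo luminescence; concentration-effect curves fitted after normalization and correction.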
DT40 TDP1 no CPT: qHTS for Inhibitors of human tyrosyl-DNA phosphodiesterase 1 (TDP1): qHTS in cells in absence of CPT | Potency, µM (doses to about 46.2 µM), inactives show top-dose activity change, negative = growth inhibition, actives largely listed as inhibitors | 420,000 tested, 15% active | DT40 Tdp1-/- hTDP1 cells, no CPT, ATP luminescence, 48 h; note: nearly all actives have a fitted effect of over 55% in size
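Chicken DT40 Tdp1-/- cells complemented with human TDP1, screened without camptothecin (DMSO vehicle only), 400 cells/well. Compounds pin-transferred, cells incubated at 37 °C for at least 48 hr. Growth read as ATP-dependent luminescence (CellTiter-Glo, 30 min at RT).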
HT1080-NT tox: kills 2HG-producing HT-1080-NT fibrosarcoma cells; Potency, µM (titrated, usually from 46.1 µM), for the others: at the highest dose activity, negative = less viability, actives largely listed as cytotoxic; HT-1080-NT fibrosarcoma viability, CellTiter-Glo ATP luminescence, 48 h; AID 686970; 360,000 tested, 1.6% active;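 note: NT is the 2HG producing partner of a matched IDH1 knockdown line; 0% = DMSO-treated cells and -100% = media-only wells without cells; nearly all actives have a fitted effect of over 55% in size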
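Fibrosarcoma NT cells, 750 per well in 5% FBS RPMI, were exposed to compound for 48 hours. Viability: CellTiter-Glo luminescence.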
KB-3-1 tox: KB-3-1 parental cell cytotoxicity; 400,000 tested, 1.4% active; KB-3-1 viability, CellTiter-Glo ATP luminescence, 72 h; Potency, µM (top dose mostly 46.1 µM), most hits filed as cytotoxic; note: nearly all actives have a fitted effect of over 60% in size
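Luminescent ATP read-out (CellTiter-Glo) measures survival of drug-naive KB-3-1 cells after 72 h compound exposure at 37 °C. Titration series was screened from lowest to highest concentration, with DMSO vehicle plates as background controls.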
DT40 TDP1 CPT: growth inhibition of DT40 Tdp1-/-;hTDP1 cells with camptothecin (screen for TDP1 inhibitors). chicken DT40 Tdp1-/-;hTDP1 cells + 20 nM CPT, ATP luminescence, 48 h. Potency, µM (highest dose often 46.2 µM), for inactives: top-dose activity change, negative = growth inhibition, actives largely listed as inhibitors. 420,000 tested, 12% active. AID 686979; note: nearly all actives have a fitted effect of over 55% in size
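Chicken DT40 Tdp1-/- cells stably complemented with human TDP1 were seeded at 400 cells/well in medium containing 20 nM camptothecin, exposed to pin-transferred compounds, and grown at 37 °C for at least 48 hr. Viability was read as ATP luminescence.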
HT1080 IDH1KD tx: toxicity to HT-1080 IDH1 knockdown cells (counter line); Potency, µM (top dose mostly 46.1 µM), without a hit: at the top dose activity, negative = toxicity, most hits filed as cytotoxic; AID 686971; HT-1080 IDH1 knockdown viability, ATP luminescence, 48 h; 360,000 tested, 2% active;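 note: 0% = DMSO wells and -100% = cell-free medium wells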
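Knockdown cells (IDH1KD HT-1080) received compounds 2 h after plating at 750 cells/well and were kept 48 h at 37 °C in 5% FBS RPMI. A CellTiter-Glo luminescence read gave % activity for curve fitting.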
* = called active by the depositor. Calls come from the whole dose curve; as a rule, active = well fitted curve in the direction sought with a large enough effect; inconclusive = small, poorly fitted or top-dose-only effect, or another doubt; inactive = no such curve, though single readings can be large; an effect the other way counts as inactive or inconclusive. Unless noted, % is set by controls: 0 for no effect and ±100 for the full control effect; potency is the fitted concentration of half-maximal effect.

What do the screens show for `O=C(CSc1oc(-c2ccccc2)nc1S(=O)(=O)c1ccc(Cl)cc1)c1ccccc1`?
KB-V1 cytotox: inactive; DT40 TDP1 no CPT: 18µM*; KB-3-1 tox: inactive; DT40 TDP1 CPT: 15µM*

What do the screens show for `NCC(O)c1ccc(O)c(O)c1` (stereo unspecified)?
KB-V1 cytotox: inactive; DT40 TDP1 no CPT: 11%; HT1080-NT tox: 19%; KB-3-1 tox: inactive; DT40 TDP1 CPT: 3%; HT1080 IDH1KD tx: 8%

How did O=C(NNC(=O)C1CCN(Cc2cccc(F)c2)CC1)c1cccc(Cl)c1 do in these assays?
KB-V1 cytotox: inactive; DT40 TDP1 no CPT: inconclusive; HT1080-NT tox: -2%; KB-3-1 tox: inactive; DT40 TDP1 CPT: -18%; HT1080 IDH1KD tx: -4%

Results for O=C(N/N=C/c1cccs1)c1c[nH]c2ccccc12 ?
KB-V1 cytotox: inconclusive; DT40 TDP1 no CPT: 12µM*; HT1080-NT tox: 13%; KB-3-1 tox: inactive; DT40 TDP1 CPT: inconclusive; HT1080 IDH1KD tx: 24%

What do the screens show for `CCOc1cc(-c2noc(N)c2C(=O)OC)cc(OCC)c1OCC`?
KB-V1 cytotox: 12µM*; DT40 TDP1 no CPT: inconclusive; HT1080-NT tox: 0%; KB-3-1 tox: inactive; DT40 TDP1 CPT: -13%; HT1080 IDH1KD tx: 0%

How did COc1ccc(N2CCN(Cc3cccn3-c3nnc(N4CCN(C5CCCCC5)CC4)s3)CC2)cc1 do in these assays?
KB-V1 cytotox: inactive; DT40 TDP1 no CPT: 21µM*; KB-3-1 tox: inactive; DT40 TDP1 CPT: 21µM*

Results for COc1ccc(S(=O)(=O)N2CCN(c3ccc(C)cc3C)CC2)cc1OC ?
KB-V1 cytotox: inactive; DT40 TDP1 no CPT: inconclusive; HT1080-NT tox: 2%; KB-3-1 tox: inactive; DT40 TDP1 CPT: 21µM*; HT1080 IDH1KD tx: -4%

Results for CCOc1ccc(-c2nnc(NC(=O)Cc3cc(OC)c(OC)c(OC)c3)o2)cc1 ?
KB-V1 cytotox: inactive; DT40 TDP1 no CPT: 8%; HT1080-NT tox: -9%; KB-3-1 tox: inconclusive; DT40 TDP1 CPT: 1%; HT1080 IDH1KD tx: -2%

What do the screens show for `NC(CS(=O)O)C(=O)O` (stereo unspecified)?
KB-V1 cytotox: inactive; DT40 TDP1 no CPT: 0%; HT1080-NT tox: 28%; KB-3-1 tox: inactive; DT40 TDP1 CPT: 18%; HT1080 IDH1KD tx: 0%

What do the screens show for `COc1cc(CNCCCN2CCOCC2)ccc1OCC(=O)Nc1cccc(C(F)(F)F)c1`?
KB-V1 cytotox: inactive; DT40 TDP1 no CPT: inconclusive; HT1080-NT tox: inconclusive; KB-3-1 tox: inactive; DT40 TDP1 CPT: inconclusive; HT1080 IDH1KD tx: inconclusive

How did CCN(CC)c1ccc(/C=N/NC(=O)c2c[nH]c3ccccc23)cc1 do in these assays?
KB-V1 cytotox: inactive; DT40 TDP1 no CPT: 23µM*; HT1080-NT tox: inconclusive; KB-3-1 tox: inactive; DT40 TDP1 CPT: inconclusive; HT1080 IDH1KD tx: -29%

How did CCCSc1nnc(Cn2c(=O)sc3ccccc32)n1C do in these assays?
KB-V1 cytotox: inactive; DT40 TDP1 no CPT: 0%; HT1080-NT tox: -2%; KB-3-1 tox: inactive; DT40 TDP1 CPT: -14%; HT1080 IDH1KD tx: 0%

How did O=C(Nc1cc(Cl)ccc1Cl)N1CCCC1 do in these assays?
KB-V1 cytotox: inactive; DT40 TDP1 no CPT: 18µM*; HT1080-NT tox: 18%; KB-3-1 tox: inactive; DT40 TDP1 CPT: 21µM*; HT1080 IDH1KD tx: 17%

What do the screens show for `CN(C)CC(O)COC(c1ccc(Cl)cc1)c1ccc(Cl)cc1` (stereo unspecified)?
KB-V1 cytotox: inactive; DT40 TDP1 no CPT: 21µM*; HT1080-NT tox: 21µM*; KB-3-1 tox: inactive; DT40 TDP1 CPT: inconclusive; HT1080 IDH1KD tx: inconclusive

How did COc1cc(/C=N/Nc2ccc([N+](=O)[O-])cn2)cc(OC)c1O do in these assays?
KB-V1 cytotox: inactive; DT40 TDP1 no CPT: inconclusive; HT1080-NT tox: inconclusive; KB-3-1 tox: inactive; DT40 TDP1 CPT: 1%; HT1080 IDH1KD tx: inconclusive

How did C/C(=C/C=N/Nc1nc(N2CCCCC2)nc(N2CCCCC2)n1)c1ccccc1 do in these assays?
KB-V1 cytotox: inactive; DT40 TDP1 no CPT: inconclusive; HT1080-NT tox: 1%; KB-3-1 tox: inactive; DT40 TDP1 CPT: -27%; HT1080 IDH1KD tx: 2%

Results for CC(=O)N1CCN(S(=O)(=O)c2cccc(C(=O)N3CCN(S(=O)(=O)c4c(C)c(C)cc(C)c4C)CC3)c2)CC1 ?
KB-V1 cytotox: inactive; DT40 TDP1 no CPT: 21µM*; HT1080-NT tox: -15%; KB-3-1 tox: inactive; DT40 TDP1 CPT: inconclusive; HT1080 IDH1KD tx: -18%

Results for COc1ccc(-c2nc(N3CCOCC3)nc3n[nH]c(N)c23)cc1 ?
KB-V1 cytotox: inactive; DT40 TDP1 no CPT: 18µM*; HT1080-NT tox: inconclusive; KB-3-1 tox: inactive; DT40 TDP1 CPT: 18µM*; HT1080 IDH1KD tx: inconclusive

What do the screens show for `Cc1ccc2nc(C)cc(C(=O)N3CCCC(N4CCN(c5ccccc5C)CC4)C3)c2c1` (stereo unspecified)?
DT40 TDP1 no CPT: inconclusive; HT1080-NT tox: 0%; DT40 TDP1 CPT: 15µM*; HT1080 IDH1KD tx: -12%

How did Cc1cccc(NC(=O)CSc2nc3ccc(NC(=O)COc4ccccc4C)cc3s2)c1 do in these assays?
KB-V1 cytotox: inactive; DT40 TDP1 no CPT: 16µM*; KB-3-1 tox: inconclusive; DT40 TDP1 CPT: 15µM*

How did Cc1ccc(CN2[C@@H](CC(C)C)COCCS2(=O)=O)cc1 do in these assays?
KB-V1 cytotox: inactive; DT40 TDP1 no CPT: -18%; HT1080-NT tox: 8%; KB-3-1 tox: inactive; DT40 TDP1 CPT: -19%; HT1080 IDH1KD tx: 3%

How did NC(=O)c1cc(Cc2ccccc2)sc1NC(=O)c1ccco1 do in these assays?
KB-V1 cytotox: 9.2µM*; DT40 TDP1 no CPT: 12µM*; HT1080-NT tox: inconclusive; KB-3-1 tox: inconclusive; DT40 TDP1 CPT: inconclusive; HT1080 IDH1KD tx: inconclusive

Results for COc1ccc(NC(=O)CSC2=C(C#N)C(c3ccco3)C3=C(CCCC3=O)N2)c(OC)c1 (stereo unspecified) ?
KB-V1 cytotox: inactive; DT40 TDP1 no CPT: 2%; HT1080-NT tox: 3%; KB-3-1 tox: inactive; DT40 TDP1 CPT: 1%; HT1080 IDH1KD tx: 11%

Compound activity (PubChem BioAssay)
